Test results reported in PubChem BioAssay (NCI).
About 83,000 compounds went through this panel and 20% of them were active in at least one assay; those are over-represented in the sample as a whole.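 Single-concentration screen, 48 h exposure, 96-well plates. Endpoint: percent growth. Below 10 = active.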 Active and inactive are the calls of the source.

Assays:
Assay in all cases: NCI-60 one-dose screen, 48 h (100 = growth as untreated, 0 = no growth, -100 = all killed)
Details in all cases: 10 µM unless noted
HCT-15 colon = test system: HCT-15 colon
HT29 colon = test system: HT29 colon
SNB-75 CNS = test system: SNB-75 CNS
SNB-19 CNS = test system: SNB-19 CNS
U251 CNS = test system: U251 CNS
PC-3 prostate = test system: PC-3 prostate
SK-MEL-5 melanoma = test system: SK-MEL-5 melanoma
UACC-62 melanoma = test system: UACC-62 melanoma
LOX IMVI melanoma = test system: LOX IMVI melanoma
SK-MEL-28 melanoma = test system: SK-MEL-28 melanoma

Measured: growth

O=C(O)c1ccc(Br)nc1
inactive: HCT-15 colon 97.8% | HT29 colon 96.1% | SNB-75 CNS 81.7% | SNB-19 CNS 95.3% | U251 CNS 93.8% | PC-3 prostate 97.3% | SK-MEL-5 melanoma 102% | UACC-62 melanoma 95.8% | LOX IMVI melanoma 97.2% | SK-MEL-28 melanoma 104%

O=C(CCl)c1ccc2c(c1)CCCC2
inactive: HCT-15 colon 69.6% | HT29 colon 103% | SNB-75 CNS 114% | SNB-19 CNS 108% | U251 CNS 96.5% | PC-3 prostate 95.7% | SK-MEL-5 melanoma 106% | UACC-62 melanoma 98.5% | SK-MEL-28 melanoma 105%

CCCCCCC(=O)C(C)C
inactive: HCT-15 colon 102% | HT29 colon 109% | SNB-75 CNS 95.1% | SNB-19 CNS 107% | U251 CNS 98.6% | PC-3 prostate 100% | SK-MEL-5 melanoma 101% | UACC-62 melanoma 107% | SK-MEL-28 melanoma 113%

CCCNC(=O)Oc1ccc(/C(=C(/CC)Cc2ccccc2)c2ccc(OCCN(CC)CC)cc2)cc1
active: HCT-15 colon 7.99% | HT29 colon -14.8%
inactive: SNB-75 CNS 63.6% | SNB-19 CNS 87.7% | U251 CNS 45.1% | PC-3 prostate 60.8% | SK-MEL-5 melanoma 39.8% | UACC-62 melanoma 91.7% | LOX IMVI melanoma 63.9% | SK-MEL-28 melanoma 92.9%

C=CCNC(=S)NNc1ccc([N+](=O)[O-])cn1
inactive: HCT-15 colon 100% | HT29 colon 90.5% | SNB-75 CNS 81.8% | SNB-19 CNS 103% | U251 CNS 101% | PC-3 prostate 100% | SK-MEL-5 melanoma 94.3% | UACC-62 melanoma 99.3% | LOX IMVI melanoma 82% | SK-MEL-28 melanoma 106%

COc1ccc(OC)c(Cn2cc3c(c2-c2ccccc2)CCc2cnoc2-3)c1
inactive: HCT-15 colon 45.5% | HT29 colon 30.4% | SNB-75 CNS 55.9% | SNB-19 CNS 65.5% | U251 CNS 53.4% | PC-3 prostate 41.1% | SK-MEL-5 melanoma 40.2% | UACC-62 melanoma 48.1% | LOX IMVI melanoma 61.6% | SK-MEL-28 melanoma 65.9%

CCCCCCCCCCCCOC(=O)/C=C\C(=O)NC(N)=O
inactive: HCT-15 colon 57.9% | HT29 colon 88.6% | SNB-75 CNS 81.5% | SNB-19 CNS 91.6% | U251 CNS 74% | PC-3 prostate 71.6% | SK-MEL-5 melanoma 99.6% | UACC-62 melanoma 82% | SK-MEL-28 melanoma 99.2%

CC(CCN1CCN(CCC(C)CC(C)(C)C)C1CC(C)CC(C)(C)C)CC(C)(C)C (stereo not drawn)
inactive: HCT-15 colon 87.5% | HT29 colon 39.4% | SNB-75 CNS 80.7% | SNB-19 CNS 102% | U251 CNS 91.6% | PC-3 prostate 56.7% | SK-MEL-5 melanoma 108% | UACC-62 melanoma 103% | LOX IMVI melanoma 81.8% | SK-MEL-28 melanoma 105%

N#Cc1ccc(NC2c3ccccc3CC2O)cc1 (stereo not drawn)
inactive: HCT-15 colon 101% | HT29 colon 110% | SNB-75 CNS 91.5% | SNB-19 CNS 109% | U251 CNS 113% | PC-3 prostate 98.8% | SK-MEL-5 melanoma 102% | UACC-62 melanoma 99.1% | SK-MEL-28 melanoma 109%

O=C(Nc1ccc(-n2cc(-c3ccncc3)c(-c3ccc(Cl)c(O)c3)n2)cc1)Nc1cc(C(F)(F)F)cc(C(F)(F)F)c1
inactive: HCT-15 colon 15.6% | SNB-19 CNS 27.1% | U251 CNS 15.8% | LOX IMVI melanoma 19.8% | SK-MEL-28 melanoma 16.1%
active: HT29 colon 0.312% | SNB-75 CNS -0.49% | PC-3 prostate 4.61% | SK-MEL-5 melanoma -24.4% | UACC-62 melanoma 5.53%

CCCCCCCCCCCCCCCCCC1=NCCN1CCNC(C)=O
inactive: HCT-15 colon 74.6% | HT29 colon 57.3% | SNB-75 CNS 83.5% | SNB-19 CNS 101% | U251 CNS 79.1% | PC-3 prostate 80.3% | SK-MEL-5 melanoma 102% | UACC-62 melanoma 107% | SK-MEL-28 melanoma 98.1%
active: LOX IMVI melanoma -14.6%

COc1ccc2sc(-n3nc4nc5n(c(=O)c4c3N)-c3ccccc3Sc3ccccc3-5)nc2c1
inactive: HCT-15 colon 82.6% | HT29 colon 73.6% | SNB-75 CNS 73.8% | SNB-19 CNS 79.7% | U251 CNS 82.2% | PC-3 prostate 48.7% | SK-MEL-5 melanoma 41.1% | UACC-62 melanoma 64.1% | LOX IMVI melanoma 79.8% | SK-MEL-28 melanoma 92.6%

CC[C@H](Nc1ncnc2nc[nH]c12)c1nc2cccc(NCc3ccc(C(=O)NO)o3)c2c(=O)n1-c1ccccc1
inactive: HCT-15 colon 103% | HT29 colon 91.3% | SNB-75 CNS 71.6% | SNB-19 CNS 99.7% | U251 CNS 107% | PC-3 prostate 93.3% | SK-MEL-5 melanoma 101% | UACC-62 melanoma 92.6% | LOX IMVI melanoma 95.4% | SK-MEL-28 melanoma 100%

O=C1c2cc([N+](=O)[O-])ccc2-c2cc(Cl)c(NC(=O)C(F)(F)F)cc21
inactive: HCT-15 colon 95.4% | HT29 colon 108% | SNB-75 CNS 91.1% | SNB-19 CNS 106% | U251 CNS 110% | PC-3 prostate 94.8% | SK-MEL-5 melanoma 100% | UACC-62 melanoma 101% | SK-MEL-28 melanoma 106%

COC(=O)c1ccc2[nH]c(O)c(C(=Nc3ccc(N(C)C(=O)CN4CCN(C)CC4)cc3)c3ccc(CCO)cc3)c2c1
inactive: HCT-15 colon 82.1% | HT29 colon 43.8% | SNB-75 CNS 18.1% | SNB-19 CNS 31.4% | U251 CNS 31.3% | PC-3 prostate 56.4% | SK-MEL-5 melanoma 50% | UACC-62 melanoma 73.7% | LOX IMVI melanoma 37.5% | SK-MEL-28 melanoma 38.3%

CCCCCCCCCCC1OC(C)CC(C)O1 (stereo not drawn)
inactive: HCT-15 colon 102% | HT29 colon 106% | SNB-75 CNS 95.4% | SNB-19 CNS 109% | U251 CNS 105% | PC-3 prostate 101% | SK-MEL-5 melanoma 107% | UACC-62 melanoma 107% | SK-MEL-28 melanoma 102%

CCCCCCCCCC[N+](C)(C)C
active: HT29 colon 8.24% | SNB-75 CNS -22.8% | U251 CNS -75.4% | PC-3 prostate -49% | SK-MEL-5 melanoma -13.6% | LOX IMVI melanoma -78.4%
inactive: HCT-15 colon 39.3% | SNB-19 CNS 13.4% | UACC-62 melanoma 28.5% | SK-MEL-28 melanoma 51.8%

C=C(C)[C@@H]1CC[C@]2(COC(=O)c3ccccc3C(=O)O)CC[C@]3(C)[C@H](CC[C@@H]4[C@@]5(C)CCCNC(C)(C)[C@@H]5CC[C@]43C)[C@@H]12
inactive: HCT-15 colon 58% | HT29 colon 26.6% | SNB-75 CNS 75% | SNB-19 CNS 71% | U251 CNS 44.8% | PC-3 prostate 20.8% | SK-MEL-5 melanoma 46.2% | LOX IMVI melanoma 48.3%

Ic1ccc(SSc2ccc(I)cc2)cc1
active: LOX IMVI melanoma 0.697%
inactive: HCT-15 colon 99.5% | HT29 colon 95.3% | SNB-75 CNS 88.4% | SNB-19 CNS 94.6% | U251 CNS 67.8% | PC-3 prostate 58.5% | SK-MEL-5 melanoma 90.8% | UACC-62 melanoma 97.8% | SK-MEL-28 melanoma 108%

N=C(c1ccccc1)N(Cc1ccccc1)Cc1ccccc1
inactive: HCT-15 colon 74.8% | HT29 colon 53.4% | SNB-75 CNS 97.7% | SNB-19 CNS 99.8% | U251 CNS 96.7% | PC-3 prostate 81.5% | SK-MEL-5 melanoma 104% | UACC-62 melanoma 87.3% | SK-MEL-28 melanoma 98.8%

CCC(CCCN1C(=O)c2ccccc2C1=O)Nc1cc(OC)cc2c(C)ccnc12 (stereo not drawn)
inactive: HCT-15 colon 91.5% | HT29 colon 100% | SNB-75 CNS 92.2% | SNB-19 CNS 102% | U251 CNS 90.7% | PC-3 prostate 89.1% | SK-MEL-5 melanoma 85.3% | LOX IMVI melanoma 95.8% | SK-MEL-28 melanoma 101%

CC(=O)Nc1nc(C)c(C(=O)N/N=C/c2cccs2)s1
inactive: HCT-15 colon 101% | HT29 colon 95% | SNB-75 CNS 72% | SNB-19 CNS 96.8% | U251 CNS 98.6% | PC-3 prostate 101% | SK-MEL-5 melanoma 97.7% | LOX IMVI melanoma 93.2%
